From ChEMBL document CHEMBL3988442, “University of Dundee, Small-Polar-MMV Screening Library” (2021)
For some assays here: Results with a measured potency or affinity are listed apart.

Tests used:
Set-up in all cases: scale not given: direction of the effect not stated beside the values
[1] = target: Protein translocase subunit SecA (Escherichia coli (strain K12)) (UniProt P10408); test: Assay to Identify E. coli SecA ATPase Inhibitors; format: functional; conditions: 30 µM
[2] = target: T1, Ubiquitin-activating enzyme e1, putative (Leishmania donovani (strain BPK282A1)) (UniProt E9BSI1); test: Leishmania donovani Ubiquitin Activating Enzyme (LdE1); format: functional; conditions: 30 µM
T1 sequence (whole entry): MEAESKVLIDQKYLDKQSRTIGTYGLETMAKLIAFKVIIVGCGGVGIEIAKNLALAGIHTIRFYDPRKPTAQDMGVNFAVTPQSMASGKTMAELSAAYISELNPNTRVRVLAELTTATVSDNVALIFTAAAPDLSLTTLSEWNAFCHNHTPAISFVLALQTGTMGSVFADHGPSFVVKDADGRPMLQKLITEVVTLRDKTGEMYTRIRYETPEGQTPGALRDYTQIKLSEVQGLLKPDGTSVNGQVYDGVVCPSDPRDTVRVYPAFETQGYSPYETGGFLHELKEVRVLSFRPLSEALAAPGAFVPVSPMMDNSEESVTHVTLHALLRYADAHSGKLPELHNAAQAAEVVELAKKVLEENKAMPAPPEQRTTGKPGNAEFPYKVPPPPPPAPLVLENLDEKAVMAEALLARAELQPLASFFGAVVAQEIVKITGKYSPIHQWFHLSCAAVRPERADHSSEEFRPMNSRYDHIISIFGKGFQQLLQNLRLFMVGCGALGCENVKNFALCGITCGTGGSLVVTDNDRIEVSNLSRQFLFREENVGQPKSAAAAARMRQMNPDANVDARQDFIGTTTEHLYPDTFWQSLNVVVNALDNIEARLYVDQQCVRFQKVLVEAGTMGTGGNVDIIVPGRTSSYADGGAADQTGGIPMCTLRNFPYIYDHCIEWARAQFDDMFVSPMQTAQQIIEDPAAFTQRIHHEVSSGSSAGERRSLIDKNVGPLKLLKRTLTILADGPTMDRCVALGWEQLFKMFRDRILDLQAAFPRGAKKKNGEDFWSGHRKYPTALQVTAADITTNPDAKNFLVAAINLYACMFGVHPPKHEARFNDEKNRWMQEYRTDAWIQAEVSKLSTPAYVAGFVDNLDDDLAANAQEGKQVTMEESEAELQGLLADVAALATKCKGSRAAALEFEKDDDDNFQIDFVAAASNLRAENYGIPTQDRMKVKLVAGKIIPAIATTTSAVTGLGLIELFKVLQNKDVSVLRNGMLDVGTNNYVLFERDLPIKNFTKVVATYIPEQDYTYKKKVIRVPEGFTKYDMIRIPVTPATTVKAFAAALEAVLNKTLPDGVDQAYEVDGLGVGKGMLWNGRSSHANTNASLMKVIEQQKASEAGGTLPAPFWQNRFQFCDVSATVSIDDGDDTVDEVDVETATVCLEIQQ

[3] = target: Sialic acid-binding Ig-like lectin 9 (Homo sapiens) (UniProt Q9Y336); test: Hs-Siglec9 ALPHAscreen SOP 20170721; conditions: 10 µM
Trypanosoma cruzi = test: Trypanosoma cruzi phosphomannomutase and mannose-1-phosphate guanylyltransferase assay; format: functional; conditions: 10 µM
[4] = target: T2, Arginase-2, mitochondrial (Homo sapiens) (UniProt P78540); test: in vitro enzyme assay to detect the production of urea directly proportional to the activity of Arginase II; format: functional; conditions: 33.3 µM; further: in the data most compounds retested in dose-response had high values
T2 sequence (whole entry): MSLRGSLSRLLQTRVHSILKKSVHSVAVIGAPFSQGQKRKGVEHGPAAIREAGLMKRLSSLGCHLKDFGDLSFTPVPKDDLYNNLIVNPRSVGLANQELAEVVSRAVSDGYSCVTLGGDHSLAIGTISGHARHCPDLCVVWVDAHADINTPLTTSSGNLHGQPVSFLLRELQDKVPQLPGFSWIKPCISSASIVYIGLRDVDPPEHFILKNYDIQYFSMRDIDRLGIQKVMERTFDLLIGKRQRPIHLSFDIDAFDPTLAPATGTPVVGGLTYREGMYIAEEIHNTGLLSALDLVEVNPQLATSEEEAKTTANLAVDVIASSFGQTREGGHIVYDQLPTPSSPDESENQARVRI

[5] = target: T3, Proteasome subunit beta (Trypanosoma cruzi) (UniProt O96673); test: Trypanosoma cruzi proteasome chymotrypsin-like activity (TcProtChymo) assay.; further: in the data most compounds retested in dose-response had high values; format: functional; conditions: 9.37 µM
T3 sequence (whole entry): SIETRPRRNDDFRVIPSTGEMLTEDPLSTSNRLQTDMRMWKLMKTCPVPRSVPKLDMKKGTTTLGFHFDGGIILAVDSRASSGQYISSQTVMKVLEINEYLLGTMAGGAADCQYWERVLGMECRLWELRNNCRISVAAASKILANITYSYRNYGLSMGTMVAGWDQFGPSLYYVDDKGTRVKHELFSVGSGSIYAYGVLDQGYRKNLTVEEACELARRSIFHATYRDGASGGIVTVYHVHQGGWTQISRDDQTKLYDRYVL

Homo sapiens = species: Homo sapiens; test: To identify inhibition of the IFN signalling (Jak-Stat) pathway via expression of an eGFP reporter gene under the control of an IFN-stimulated response element (ISRE) containing MxA promoter.; format: functional; conditions: 30 µM
[6] = target: T4, Tyrosyl-tRNA synthetase, putative (Trypanosoma cruzi (strain CL Brener)) (UniProt Q4DSP6); test: Trypanosoma cruzi tyrosyl tRNA synthetase (TcYRS) _High Tyrosine SOP; format: functional; conditions: 30 µM; further: in the data most compounds retested in dose-response had high values
T4 sequence (whole entry): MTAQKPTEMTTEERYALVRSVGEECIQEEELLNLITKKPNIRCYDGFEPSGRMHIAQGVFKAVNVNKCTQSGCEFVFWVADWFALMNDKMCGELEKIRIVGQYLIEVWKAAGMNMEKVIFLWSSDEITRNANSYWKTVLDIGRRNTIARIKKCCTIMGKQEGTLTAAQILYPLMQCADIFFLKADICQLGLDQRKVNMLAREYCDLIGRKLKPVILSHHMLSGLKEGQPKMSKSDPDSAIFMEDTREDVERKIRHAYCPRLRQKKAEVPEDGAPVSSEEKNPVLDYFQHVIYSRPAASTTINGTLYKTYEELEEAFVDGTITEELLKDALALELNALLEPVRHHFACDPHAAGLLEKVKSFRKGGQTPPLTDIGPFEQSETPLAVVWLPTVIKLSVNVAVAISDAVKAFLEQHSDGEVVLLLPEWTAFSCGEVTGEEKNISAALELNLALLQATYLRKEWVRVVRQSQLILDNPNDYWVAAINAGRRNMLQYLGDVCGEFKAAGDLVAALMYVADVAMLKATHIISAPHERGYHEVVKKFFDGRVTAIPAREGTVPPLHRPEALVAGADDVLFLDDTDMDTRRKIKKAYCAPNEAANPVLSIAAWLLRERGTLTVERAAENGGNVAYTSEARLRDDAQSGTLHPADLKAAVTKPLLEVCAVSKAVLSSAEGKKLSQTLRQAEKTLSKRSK

[7] = target: T4, Tyrosyl-tRNA synthetase, putative (Trypanosoma cruzi (strain CL Brener)); test: Trypanosoma cruzi tyrosyl tRNA synthetase (TcYRS) SOP; format: functional; conditions: 30 µM
[8] = target: Chromo domain-containing protein 1 (Saccharomyces cerevisiae (strain ATCC 204508 / S288c) (Baker's yeast)) (UniProt P32657); test: ScCHD-1 Enzyme Inhibition Assay; format: functional; conditions: 30 µM; further: in the data most compounds retested in dose-response had high values
Chain of Chromo domain-containing protein 1 (Saccharomyces cerevisiae (strain ATCC 204508 / S288c) (Baker's yeast)) (P32657 whole entry, the tested form may be a part): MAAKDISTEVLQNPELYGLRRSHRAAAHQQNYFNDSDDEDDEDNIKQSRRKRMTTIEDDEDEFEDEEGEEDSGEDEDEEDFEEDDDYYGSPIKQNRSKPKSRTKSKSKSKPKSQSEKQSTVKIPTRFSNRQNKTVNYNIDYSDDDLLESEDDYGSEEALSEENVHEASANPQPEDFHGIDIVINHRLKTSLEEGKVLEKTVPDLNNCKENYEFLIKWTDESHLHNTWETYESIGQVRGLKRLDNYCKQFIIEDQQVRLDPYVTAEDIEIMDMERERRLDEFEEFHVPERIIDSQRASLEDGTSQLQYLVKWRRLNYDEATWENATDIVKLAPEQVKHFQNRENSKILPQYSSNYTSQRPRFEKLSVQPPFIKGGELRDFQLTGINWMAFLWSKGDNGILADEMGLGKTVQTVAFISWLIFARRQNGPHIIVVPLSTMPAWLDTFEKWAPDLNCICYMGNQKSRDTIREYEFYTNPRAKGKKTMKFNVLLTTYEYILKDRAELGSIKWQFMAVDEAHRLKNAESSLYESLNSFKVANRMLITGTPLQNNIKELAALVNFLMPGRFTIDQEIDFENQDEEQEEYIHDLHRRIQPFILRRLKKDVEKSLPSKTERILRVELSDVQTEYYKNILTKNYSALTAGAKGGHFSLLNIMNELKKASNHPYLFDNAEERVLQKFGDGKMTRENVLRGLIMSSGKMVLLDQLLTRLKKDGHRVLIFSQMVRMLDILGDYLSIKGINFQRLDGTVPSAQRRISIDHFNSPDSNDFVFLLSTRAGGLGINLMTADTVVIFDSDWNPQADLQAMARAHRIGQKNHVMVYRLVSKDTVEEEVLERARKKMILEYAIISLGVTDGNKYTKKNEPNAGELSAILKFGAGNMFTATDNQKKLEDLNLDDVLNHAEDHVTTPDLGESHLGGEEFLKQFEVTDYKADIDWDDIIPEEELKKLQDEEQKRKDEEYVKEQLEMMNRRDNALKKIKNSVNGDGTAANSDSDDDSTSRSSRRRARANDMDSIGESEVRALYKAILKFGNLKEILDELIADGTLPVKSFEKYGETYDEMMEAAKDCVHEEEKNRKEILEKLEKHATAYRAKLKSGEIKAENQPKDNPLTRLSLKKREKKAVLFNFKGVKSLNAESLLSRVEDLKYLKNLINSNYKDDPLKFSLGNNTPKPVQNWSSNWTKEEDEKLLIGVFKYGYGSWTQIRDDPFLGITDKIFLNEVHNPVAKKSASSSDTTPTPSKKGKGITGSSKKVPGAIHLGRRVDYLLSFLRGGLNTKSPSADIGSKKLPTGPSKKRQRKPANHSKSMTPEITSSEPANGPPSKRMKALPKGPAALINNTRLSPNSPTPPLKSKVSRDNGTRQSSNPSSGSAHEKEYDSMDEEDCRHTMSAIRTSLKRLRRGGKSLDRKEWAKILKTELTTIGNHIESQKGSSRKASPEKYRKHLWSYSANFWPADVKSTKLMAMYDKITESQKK

Chain of Protein translocase subunit SecA (Escherichia coli (strain K12)) (P10408 whole entry): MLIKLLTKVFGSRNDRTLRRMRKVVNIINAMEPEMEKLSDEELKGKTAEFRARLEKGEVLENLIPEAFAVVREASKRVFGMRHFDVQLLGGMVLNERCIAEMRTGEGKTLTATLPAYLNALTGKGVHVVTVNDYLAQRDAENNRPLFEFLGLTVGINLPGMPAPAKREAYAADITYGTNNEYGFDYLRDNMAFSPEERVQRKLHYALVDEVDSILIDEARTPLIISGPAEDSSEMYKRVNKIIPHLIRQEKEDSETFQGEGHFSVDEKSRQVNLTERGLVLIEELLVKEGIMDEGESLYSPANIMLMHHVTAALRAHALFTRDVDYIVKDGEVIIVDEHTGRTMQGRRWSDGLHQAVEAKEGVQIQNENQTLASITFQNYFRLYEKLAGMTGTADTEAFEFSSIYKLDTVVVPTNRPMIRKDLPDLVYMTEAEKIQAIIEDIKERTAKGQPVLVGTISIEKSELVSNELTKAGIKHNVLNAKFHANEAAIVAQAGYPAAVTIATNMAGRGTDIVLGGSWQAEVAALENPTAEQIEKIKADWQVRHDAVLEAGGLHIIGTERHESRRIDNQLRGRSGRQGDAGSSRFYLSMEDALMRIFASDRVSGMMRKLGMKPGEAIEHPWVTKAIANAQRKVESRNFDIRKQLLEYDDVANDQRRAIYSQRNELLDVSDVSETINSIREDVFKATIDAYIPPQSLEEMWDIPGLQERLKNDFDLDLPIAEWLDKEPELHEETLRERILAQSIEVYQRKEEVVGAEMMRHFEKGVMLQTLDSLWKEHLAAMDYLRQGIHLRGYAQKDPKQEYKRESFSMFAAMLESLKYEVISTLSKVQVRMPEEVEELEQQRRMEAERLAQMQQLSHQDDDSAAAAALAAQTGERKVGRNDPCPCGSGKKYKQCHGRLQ
Chain of Sialic acid-binding Ig-like lectin 9 (Homo sapiens) (Q9Y336 whole entry): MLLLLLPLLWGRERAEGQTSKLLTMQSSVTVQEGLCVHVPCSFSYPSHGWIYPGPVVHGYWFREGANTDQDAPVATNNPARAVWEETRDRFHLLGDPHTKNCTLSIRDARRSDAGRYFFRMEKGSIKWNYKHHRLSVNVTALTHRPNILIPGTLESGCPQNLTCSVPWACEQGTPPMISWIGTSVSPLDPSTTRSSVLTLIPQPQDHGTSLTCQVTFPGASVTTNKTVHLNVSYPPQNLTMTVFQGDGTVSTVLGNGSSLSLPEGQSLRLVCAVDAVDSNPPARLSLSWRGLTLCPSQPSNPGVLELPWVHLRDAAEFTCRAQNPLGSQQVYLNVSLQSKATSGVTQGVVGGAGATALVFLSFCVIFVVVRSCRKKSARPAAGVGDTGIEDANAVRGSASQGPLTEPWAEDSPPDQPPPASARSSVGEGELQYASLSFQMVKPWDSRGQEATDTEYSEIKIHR

SMILES	Percent Effect [1] [%]	Percent Effect [2] [%]	Percent Effect [3] [%]	Percent Effect (Trypanosoma cruzi) [%]	Percent Effect [4] [%]	Percent Effect [5] [%]	Percent Effect (Homo sapiens) [%]	Percent Effect [6] [%]	Percent Effect [7] [%]	Percent Effect [8] [%]
Cc1ccc(Oc2ccc(NC(=O)NCC3CCOC3)cn2)cc1C (stereo not given)	-2.89	10.3	-3.96	7.98	6.97	8.79	-3.33	4.31	20.5	-8.82
CNC(=O)[C@@H]1C[C@H]2CN(Cc3nccs3)C[C@H]2N1C	0.644	27.3	-2.68	0.75	2.28	19.7	11.3	12.6	22.5	-5.35
Cc1ccc(NC(=O)C2CSCN2C(=O)c2cnn(C)c2)c(C)c1 (stereo not given)	-6.12	5.13	11	3.29	-0.41	-1.28	0.716	4.31	18.1	-1.32
Cc1c(CN2CCCC(c3[nH]ncc3S(C)(=O)=O)C2)cnn1C (stereo not given)	-2.55	22.7	-0.226	3.94	-5.75	12.5	11.7	3.17	17.5	-24.1
Cc1ncnc(NCc2cc3n(n2)CCCN(S(C)(=O)=O)C3)c1C	-4.52	8.11	3.12	-1.07	-1.75	7.71	-0.0892	5.85	14.6	-4.37
CCc1ncc2c(n1)CN(CC(=O)Nc1nnc(C)s1)CC2	-2.11	5.33	0.404	-4.22	5.32	8.4	-8.8	6.84	10.3	-13.6
Cc1ccc(C(=O)NCCNc2ncccc2C#N)c(=O)[nH]1	-1.94	5.2	-3.54	-8.77	-15	15.3	17.6	6.86	7.06	-7.29
CN(Cc1ccccc1)CC(O)Cn1cnc2c(cnn2C)c1=O (stereo not given)	-1.52	17.9	-4.11	4.79	2.46	10.5	-1.98	7.18	22.9	-3.86
O=C(O)c1cc(S(=O)(=O)N2CCOc3ccccc32)ccc1F	-6.51	10.3	-10.2	5.54	-0.82	10.8	-4.8	-0.478	18.1	-3.79
Cc1cc(-c2nn(C)c(Cl)c2CN2Cc3ccccc3C(O)C2)no1 (stereo not given)	-0.14	24.3	18.2	11.2	20.6	6.34	47.5	3.72	4.88	-1.98
Cc1cccc(CN2CCC3(CCN(c4ccccn4)C3)C2=O)c1 (stereo not given)	-2.21	16.9	0.691	3	-0.913	14	11.4	10.6	12.5	-5.26
Cc1ccccc1-c1cncc(C2CCN(C(C)C)CC2)n1	-10.1	12	6.88	3.55	-1.77	8.37	-7.37	7.41	17.5	-27.9
O=C(c1ccc2c(c1)OCO2)N1CCN(c2cnccn2)CC1	-4.95	12.8	-0.564	-1.6	4.51	10.2	16	5.26	13.2	-6.8
COC(=O)COc1cccc(NS(=O)(=O)c2cc(C(=O)O)cs2)c1	-0.923	17.9	-17.3	4.41	-2.87	17.5	22.9	1.44	20.5	-7.25
FC(F)(F)Cn1ccnc1CN1CCCC1c1noc(C2CC2)n1 (stereo not given)	0.298	10.7	-5.86	-3.01	-4.43	15.7	16.6	4.74	15.4	-9.44
O=C(C1CCOC1)N1CCc2ncc(CNc3ccccn3)n2CC1 (stereo not given)	-0.228	1.3	8.26	-0.682	-1.62	6.8	4.98	3.68	5.13	-14.8
COc1cc(C)nc(N2CCN(C(=O)COCC(F)(F)F)CC2)n1	-3.6	7.69	-1.63	-1.22	1.64	3.16	22.4	4.31	8.43	-3.52
CCc1cc(O)nc(C2CCCN2C(=O)c2cccnc2)n1 (stereo not given)	5.68	14.7	-8.39	-6.71	3.1	15.1	13	0	5	-14.4
Cc1cccnc1CNCC1(O)CCCN(CC2CCCCC2)C1=O (stereo not given)	-6.4	0	-1.52	-2.04	-3.85	3.25	1.47	7.98	17.1	0.826
O=C(NCCc1cccnc1)N1CCCC1c1ccsc1 (stereo not given)	-6.89	17.9	-11.1	5.73	3.69	6.74	13.9	5.26	22.9	-9.16
COc1cc(CNCc2ccc(NC(=O)NC(C)C)cc2)cc(OC)c1	-1.27	15.6	5.02	6.9	10.4	16.1	33.6	8.82	30.6	-10.7
Cc1cnn(CC2CCCN2C(=O)c2cc(Cl)ccc2F)c1 (stereo not given)	-1.32	2.6	-6.93	-0.933	5.12	4.91	10.8	-1.96	-2.35	2.99
CC(C)n1ccnc1CN1CCCN(C(=O)c2cc(Cl)c[nH]2)CC1	-0.854	10.3	-9.31	-3.1	11.5	16.1	10.8	6.22	18.1	-3.25
